SW480 rerep – DNA re-replication induction in SW480 cells; SW480 DNA re-replication, Hoechst DNA content imaging, 48 h; Potency, µM (highest dose often 46.1 µM), actives largely listed as activators; 1.8% of 340,000 active; AID 624297; also: nearly all actives have a fitted effect of over 55% in size
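First, 250 cells per well were seeded. Next, compound or vehicle (23 nL) was pinned in, plates sat 48 hr at 37 C. Finally Hoechst was added for 40 min before fluorescence scanning.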
KB-3-1 tox – KB-3-1 parental cell cytotoxicity; KB-3-1 viability, CellTiter-Glo ATP luminescence, 72 h; Potency, µM (series often up to 46.1 µM), hits mostly cytotoxic; 1.4% of 400,000 active; AID 1347075; also: nearly all actives have a fitted effect of over 60% in size
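Viability of parental KB-3-1 cells, measured by CellTiter-Glo luminescence, followed a 72 h incubation at 37 °C with pinned compounds in phenol-red-free DMEM containing 10% FBS.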
MCF10A rereplic – inducers of DNA re-replication in MCF 10A breast cells. Potency, µM (top dose mostly 46.1 µM), usual class: activators. MCF 10A DNA re-replication, Hoechst nuclear intensity, 48 h. 2.9% of 350,000 active; also: nearly all actives have a fitted effect of over 50% in size
KB-V1 MDR tox – KB-V1 MDR subline cytotoxicity; AID 1347076; 3.4% of 400,000 active; KB-V1 MDR cells viability, CellTiter-Glo, 72 h; Potency, µM (top dose mostly 46.1 µM), hits mostly cytotoxic; also: nearly all actives have a fitted effect of over 60% in size
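Cells of the MDR subline KB-V1 are plated, dosed with compound at multiple concentrations, and incubated 72 h at 37 degrees C; CellTiter-Glo is then added and luminescence read after 10 min.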
IL-1B inflam inh – blocks inflammasome-driven IL-1 beta release | activity change, % at 57.5 µM | 4.7% of 360,000 active | THP-1 LPS/ATP IL-1B secretion, AlphaLISA, 16 h; active compounds read low; in the data active = activity change below about -50%; inconclusive = mostly about -30% to -49%
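THP-1 cells pretreated 1 hr with compounds (up to 57.5 uM final), then stimulated with LPS (250 ng/mL final) plus ATP (1.25 mM final); secreted IL-1B measured by AlphaLISA after 16 hr, decreased signal indicating inhibition.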
A number is an active result; n = inactive; u = inconclusive; x = no result given; [ ] = dose if it differs, or a comment. The list is not random: actives were taken first. Their share in the collection is about 9.9%. Unless noted, calls follow the shape of the dose curve; as a rule, active = well fitted curve in the direction sought with a large enough effect; inconclusive = small, poorly fitted or top-dose-only effect, or another doubt; inactive = no such curve, though single readings can be large; an effect the other way counts as inactive or inconclusive.

SMILES | SW480 rerep | KB-3-1 tox | MCF10A rereplic | KB-V1 MDR tox | IL-1B inflam inh
COc1ccccc1/C=C/c1nc(S(=O)(=O)c2ccccc2)c(N(C)C)o1 | u | n | 21µM | n | -62
Cc1cc(N2CCOCC2)nc2ccc(NC(=S)N3CCN(c4ccccc4)CC3)cc12 | u | u | n | n | n
COc1ccccc1OC(C)C(=O)Nc1c(C(=O)c2ccc(Cl)cc2)oc2ccccc12 (stereo not drawn) | x | n | x | u | x
CCCCCc1c(O)c2ccccc2[nH]c1=O | n | n | n | 16µM | n
CCc1nc(N2CCN(C(=O)c3ccco3)CC2)c2oc3ccccc3c2n1 | 11.6µM | n | u | 20.6µM | n
O=C(Nc1ccc(C(=O)N2CCOCC2)cc1)c1cc(-c2cccnc2)nc2ccc(Br)cc12 | u | u | n | n | -53.1
CN(CC(=O)NCCc1ccc(F)cc1)Cc1ccc(Br)cc1 | n | n | n | u | -59.4
CC(NC(=O)Cc1ccc(NS(=O)(=O)c2cccc(C(F)(F)F)c2)cc1)c1ccccn1 (stereo not drawn) | n | u | n | 21µM | n
CCS(=O)(=O)N1CCC(C(=O)Oc2ccc(Cl)cc2)CC1 | n | n | n | n | n
CCOc1ccccc1OCCCCCc1c(C)n[nH]c1C | u | 21µM | n | 2.9µM | u
Cc1nc2ccccn2c1C(=O)N/N=C/c1ccc2c(c1)OCO2 | u | u | u | 18.4µM | n
Cc1ccc(C)c(NC(=O)C2CCCN(S(=O)(=O)c3c(C)noc3/C=C/N(C)C)C2)c1 (stereo not drawn) | n | n | 18.4µM | n | n
CCOC(=O)Nc1ccc2c(COC(=O)C(NS(=O)(=O)c3ccc(Cl)cc3)C(C)O)cc(=O)oc2c1 (stereo not drawn) | n | n | n | n | n
CCOC(=O)c1c(N)sc(C(O)(C(F)(F)F)C(F)(F)F)c1-c1ccc(F)cc1 | 18.4µM | n | n[0.0737 µM] | n | n
Cc1ccccc1C(=O)Nc1cccc(C(=O)OCc2cc(=O)n3nc(C4CC4)sc3n2)c1 | x | n | x | n | x
COc1cccc(C(=O)Oc2c(CN3CCOCC3)cc(Cl)c3cccnc23)c1 | n | u | n | 7.3µM | n
O=C(CSC1=NCCN1)NC12CC3CC(CC(C3)C1)C2 | n[9.22 µM] | n | u | n | -100.3
CCn1c(COc2ccccc2C)nnc1SCC(=O)N1CCN(c2ccccc2)CC1 | n | u | n | 8.2µM | n
NC1=NC[C@H](c2ccccc2)N1CC1CCCCC1 | n | n | n | n | -54
C=C1C(=O)O[C@@H]2[C@H]1[C@@H](OC(=O)/C(C)=C/C)C/C(C)=C\C(=O)/C=C(\C)[C@@H]2O | u | 2.9µM | n | u | -102
Cc1cc(C)c(S(=O)(=O)Nc2ccc(Cl)cn2)c(C)c1 | n | n | n | n | n
Cc1nnc(NC(=O)C(C)Sc2nnc(CNC(=O)c3ccccc3F)n2C)s1 (stereo not drawn) | u | n | n | n | n
O=C(CNc1ccccc1F)Nc1cc(S(=O)(=O)N2CCCCC2)ccc1Cl | n | n | n | n | n
Cc1cc(C(=O)CSc2nnc(NCc3ccccc3)s2)c(C)n1C | u | u | u | u | n
O=C1/C(=C\c2ccc3ccccc3c2)CCCc2ccccc21 | u | 5.2µM | 5.8µM | 7.3µM | n
SMILES | SW480 rerep | KB-3-1 tox | MCF10A rereplic | KB-V1 MDR tox | IL-1B inflam inh
COc1ccc(NC(=O)CSc2nnc(-c3ccncc3)n2-c2ccccc2)cc1 | x | n | x | n | x
c1ccc(Nc2ncnc3c2oc2ccccc23)cc1 | n | n | n | n | n
CC(C)(C#N)NC(=O)C1CCCN1S(=O)(=O)c1ccc2ccccc2c1 (stereo not drawn) | 23µM | u | u | u | n
COC(=O)c1sc2nc(-c3ccccc3)c3c(c2c1N)CCCC3 | u | n | u | n | n
O=C1C=C(c2ccc(-c3ccccc3)cc2)C[C@@H](c2ccc3c(c2)OCO3)C1 | n | n | n | u | n
CC(C)(C)C1CCc2c(sc(NC(=O)c3ccncc3)c2C(N)=O)C1 (stereo not drawn) | n | n | n | 12µM | n
CN(C)c1nc(Cl)nc2c1nc(Cl)n2C1CCCCO1 (stereo not drawn) | n | n | n | u | n
